High-throughput results (PubChem)
This is a sample that favours compounds with a hit; in the whole collection about 19% have one here.
TDP1 cell CPT – DT40-hTDP1 cell growth loss with CPT; Potency, µM (doses to about 46.2 µM), inactives show at the top dose activity change, negative = growth inhibition, hits mostly inhibitors; chicken DT40 Tdp1-/-;hTDP1 cells + 20 nM CPT, ATP luminescence, 48 h; 420,000 compounds, 12% hits; AID 686979; also: potency is read from the fitted curve at half-maximal effect; nearly all actives have a fitted effect of over 55% in size
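Chicken DT40 Tdp1-/- cells complemented with human TDP1, 400 cells/well, exposed to compounds plus 20 nM camptothecin for at least 48 h at 37 C; viability read as ATP content by CellTiter-Glo luminescence.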
ELG1 repair inh – blocks ELG1-dependent DNA repair in HEK293T cells | Potency, µM (top dose mostly 46.1 µM), for inactives: top-dose activity change, negative = inhibition, usual class: inhibitors | 330,000 compounds, 2.3% hits | AID 504467 | HEK293T ELG1-luciferase reporter, luminescence, 16 h; DNA damage induced by 5-fluorouridine; also: potency is read from the fitted curve at half-maximal effect; nearly all actives have a fitted effect of over 55% in size
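Quantitative HTS, concentration-response format. 2,000 cells/well co-treated with 5-fluorouridine and compound, 16 hr in 5% CO2 at 37 °C; ONE-Glo luminescence read after 30 min.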
HT1080 IDH1KD tx – kills HT-1080 cells with IDH1 knockdown; AID 686971; Potency, µM (doses to about 46.1 µM), for inactives: at the highest dose activity, negative = toxicity, actives largely listed as cytotoxic; 360,000 compounds, 2% hits; HT-1080 IDH1 knockdown viability, ATP luminescence, 48 h;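 also: potency is read from the fitted curve at half-maximal effect; 0% = DMSO wells and -100% = cell-free medium wells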
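Using the IDH1-knockdown HT-1080 line run in the same batch and compound series as the NT line, viability after 48 h at 37 °C was determined by CellTiter-Glo luminescence and expressed as % activity.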
TDP1 cell noCPT – qHTS for Inhibitors of human tyrosyl-DNA phosphodiesterase 1 (TDP1): qHTS in cells in absence of CPT | DT40 Tdp1-/- hTDP1 cells, no CPT, ATP luminescence, 48 h | Potency, µM (titrated, usually from 46.2 µM), without a hit: at the highest dose activity change, negative = growth inhibition, usual class: inhibitors | 420,000 compounds, 15% hits | AID 686978, 2013; also: potency is read from the fitted curve at half-maximal effect; nearly all actives have a fitted effect of over 55% in size
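Chicken DT40 Tdp1-/- cells complemented with human TDP1, screened without camptothecin (DMSO vehicle only), 400 cells/well. Compounds pin-transferred, cells incubated at 37 °C for at least 48 hr. Growth read as ATP-dependent luminescence (CellTiter-Glo, 30 min at RT).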
HT1080-NT tox – kills 2HG-producing HT-1080-NT fibrosarcoma cells. AID 686970. Potency, µM (titrated, usually from 46.1 µM), without a hit: at the highest dose activity, negative = less viability, usual class: cytotoxic. 360,000 compounds, 1.6% hits. HT-1080-NT fibrosarcoma viability, CellTiter-Glo ATP luminescence, 48 h;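 also: NT is the 2HG producing partner of a matched IDH1 knockdown line; potency is read from the fitted curve at half-maximal effect; 0% = DMSO-treated cells and -100% = media-only wells without cells; nearly all actives have a fitted effect of over 55% in size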
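Toxicity toward the 2HG-producing NT line was scored as %Activity, normalised to DMSO and no-cell wells, from CellTiter-Glo luminescence after 48 hours' treatment.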
IL1B secr inh – inhibitors of inflammasome signaling (IL-1 beta secretion). THP-1 LPS/ATP IL-1B secretion, AlphaLISA, 16 h; hits give low values. activity change, % at 57.5 µM. 360,000 compounds, 4.7% hits; in the data active = activity change below about -50%; inconclusive = mostly about -30% to -49%
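THP-1 cells pretreated 1 hr with compounds (up to 57.5 uM final), then stimulated with LPS (250 ng/mL final) plus ATP (1.25 mM final); secreted IL-1B measured by AlphaLISA after 16 hr, decreased signal indicating inhibition.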
The depositor's hits bear a star; [ ] = remark or other dose. Unless noted, calls follow the shape of the dose curve; as a rule, active = well fitted curve in the direction sought with a large enough effect; inconclusive = small, poorly fitted or top-dose-only effect, or another doubt; inactive = no such curve, though single readings can be large; an effect the other way counts as inactive or inconclusive. Unless noted, % is scaled to controls: 0 for no effect and ±100 for the full control effect.

How did Cc1ccc(C(=O)Nc2c(C)nc3ccccn3c2=O)cc1 do in these assays?
TDP1 cell CPT: 3.9%; TDP1 cell noCPT: 1.0%

What do the screens show for `COc1ccc(C2C(C#N)=C(N)Oc3cc(N)ccc32)cc1` (centres undefined)?
TDP1 cell CPT: 2.1%; ELG1 repair inh: -6.0%; HT1080 IDH1KD tx: 1.6%; TDP1 cell noCPT: -4.2%; HT1080-NT tox: 1.8%; IL1B secr inh: -3.4

How did CCOc1cc(C2c3c(n[nH]c3C)C(=O)N2c2ccc(Br)cc2)ccc1O (centres undefined) do in these assays?
TDP1 cell CPT: -16.2%; ELG1 repair inh: inconclusive; HT1080 IDH1KD tx: -7.4%; TDP1 cell noCPT: -23.4%; HT1080-NT tox: -19.2%; IL1B secr inh: inconclusive

Results for CC(=O)OC(=C(OC(C)=O)c1ccccc1)c1ccccc1 ?
TDP1 cell CPT: -29.8%; HT1080 IDH1KD tx: -1.1%; TDP1 cell noCPT: -5.2%; HT1080-NT tox: 12.9%; IL1B secr inh: -5.0

How did Cc1nn(C)c2c1c(C(F)(F)F)cc(=O)n2Cc1cccc(Br)c1 do in these assays?
TDP1 cell CPT: 2.0%; TDP1 cell noCPT: -0.8%

What do the screens show for `Cc1cc(-c2cccs2)c2c(N)c(C(=O)c3ccc4c(c3)OCO4)sc2n1`?
TDP1 cell CPT: -22.6%; ELG1 repair inh: inconclusive; HT1080 IDH1KD tx: 8.2%; TDP1 cell noCPT: inconclusive; HT1080-NT tox: 6.3%; IL1B secr inh: -20.6

How did Cc1ccc(CN2CCC(C)(Oc3cccc(Cl)c3)C2)cc1 (centres undefined) do in these assays?
TDP1 cell CPT: 29.1µM*; HT1080 IDH1KD tx: 14.3%; TDP1 cell noCPT: inconclusive; HT1080-NT tox: 11.3%; IL1B secr inh: -17.1

How did CCCCCc1c(-c2ccc(F)cc2F)ncn1CCc1ccccc1OC do in these assays?
TDP1 cell CPT: inconclusive; HT1080 IDH1KD tx: inconclusive; TDP1 cell noCPT: 20.6µM*; HT1080-NT tox: inconclusive; IL1B secr inh: -99.9*

What do the screens show for `O=C(CSC1=NCCN1)NC12CC3CC(CC(C3)C1)C2`?
TDP1 cell CPT: 25.9µM*; ELG1 repair inh: inconclusive; HT1080 IDH1KD tx: -20.7%; TDP1 cell noCPT: 14.6µM*; HT1080-NT tox: -13.4%; IL1B secr inh: -100.3*

How did CN1C(C(=O)NCc2cccc(Br)c2)CC2Cn3c(nc4cc5ccccc5cc43)C21 (centres undefined) do in these assays?
TDP1 cell CPT: inconclusive; ELG1 repair inh: 12.4%; HT1080 IDH1KD tx: 1.4%; TDP1 cell noCPT: 20.6µM*; HT1080-NT tox: 5.8%; IL1B secr inh: -3.1

What do the screens show for `COc1ccccc1Cn1c(=S)[nH]c2cc(C(=O)NCC(OC)OC)ccc2c1=O`?
TDP1 cell CPT: inconclusive; ELG1 repair inh: inconclusive; HT1080 IDH1KD tx: 9.0%; TDP1 cell noCPT: -13.4%; HT1080-NT tox: 5.2%; IL1B secr inh: -5.4

Results for CCCOc1ccc(CNC(=S)Nc2ccccc2)cc1Cl ?
TDP1 cell CPT: inconclusive; ELG1 repair inh: -0.3%; HT1080 IDH1KD tx: -27.7%; TDP1 cell noCPT: 16.4µM*; HT1080-NT tox: -17.3%; IL1B secr inh: -78.9*

What do the screens show for `CC(C)(C)c1cc(NC(=O)C2(C)CCN2C(=O)C2(c3ccccc3)CC2)no1` (centres undefined)?
TDP1 cell CPT: inconclusive; HT1080 IDH1KD tx: -23.6%; TDP1 cell noCPT: 20.6µM*; HT1080-NT tox: -2.5%; IL1B secr inh: 8.9

How did CCn1c(=N)n(CC(=O)C(C)(C)C)c2ccccc21 do in these assays?
TDP1 cell CPT: -25.8%; ELG1 repair inh: 15.8%; HT1080 IDH1KD tx: 7.94µM*; TDP1 cell noCPT: inconclusive; HT1080-NT tox: 7.08µM*; IL1B secr inh: -6.1

What do the screens show for `O=C(c1cc2cc(F)ccc2[nH]1)N1CCN(C(=O)c2ccco2)CC1`?
TDP1 cell CPT: inconclusive; ELG1 repair inh: inconclusive; HT1080 IDH1KD tx: -9.1%; TDP1 cell noCPT: 20.6µM*; HT1080-NT tox: -9.0%; IL1B secr inh: -1.1

Results for COc1ccccc1N(CC(=O)N1CCCC1)S(=O)(=O)c1ccc(C)cc1 ?
TDP1 cell CPT: -2.5%; ELG1 repair inh: 1.1%; HT1080 IDH1KD tx: 14.8%; TDP1 cell noCPT: -23.3%; HT1080-NT tox: 3.2%; IL1B secr inh: -16.9

Results for COc1cc2nc(N3CCCN(C)CC3)nc(Nc3ccncc3)c2cc1OC ?
TDP1 cell CPT: 3.16µM*; TDP1 cell noCPT: 7.94µM*

Results for CCOc1ccc(OCC)c(NC(=O)CCc2nc3cccnc3n2Cc2cccs2)c1 ?
TDP1 cell CPT: inconclusive; TDP1 cell noCPT: 16.4µM*

What do the screens show for `CCCSCCCNC(=O)C1CCCN(c2nn3cc(-c4ccc(OC)cc4)nc3s2)C1` (centres undefined)?
TDP1 cell CPT: 20.6µM*; TDP1 cell noCPT: 13µM*

Results for NC1CCN(c2c(F)cc3c(=O)c(C(=O)O)cn(C4CC4)c3c2Cl)C1 (centres undefined) ?
TDP1 cell CPT: 7.31µM*; ELG1 repair inh: -4.6%; HT1080 IDH1KD tx: 12.7%; TDP1 cell noCPT: 6.51µM*; HT1080-NT tox: 7.7%; IL1B secr inh: 0.0

What do the screens show for `Cc1ccc(NC(CNS(=O)(=O)c2ccc(Cl)cc2)c2ccccc2)cc1` (centres undefined)?
TDP1 cell CPT: 20.6µM*; ELG1 repair inh: 43.1%; HT1080 IDH1KD tx: inconclusive; TDP1 cell noCPT: 23.1µM*; HT1080-NT tox: inconclusive; IL1B secr inh: inconclusive

What do the screens show for `Cc1cccc(C)c1NC(=O)C1(C)CCC(=O)N1C1CC1` (centres undefined)?
TDP1 cell CPT: -2.1%; HT1080 IDH1KD tx: 27.2%; TDP1 cell noCPT: 7.8%; HT1080-NT tox: 21.9%; IL1B secr inh: -13.4

How did COc1ccc([C@@H]2[C@@H](O)[C@H](O)[C@@H](C)N2C)cc1OC do in these assays?
TDP1 cell CPT: -20.4%[9.04 µM]; TDP1 cell noCPT: -15.7%[9.04 µM]

What do the screens show for `CCOC(=O)C1CCCN(C(=O)C2CCN(S(=O)(=O)c3c(C)noc3/C=C/c3ccc(C)cc3)CC2)C1` (centres undefined)?
TDP1 cell CPT: 18.4µM*; TDP1 cell noCPT: inconclusive

Results for COc1ccc(OC)c(NC(=O)Cn2cc(C(=O)c3cccs3)c3ccccc32)c1 ?
TDP1 cell CPT: inconclusive; TDP1 cell noCPT: 18.4µM*
